Measurements published in the supplement of paper PMC6555819.

How the values were obtained:
Test in all cases: PBM binding z-score (relative to random genomic background probes); higher = stronger binding; sequences stand for … in GC…GCGATTGACAGCGTAGAATGAAGG
[1] = test system: RARb homodimer (NR concentration 270 nM)
Summary of the method: (§1)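 Ligand-free nuclear receptor dimers were bound for 1 h to custom Agilent 4×180K protein-binding microarrays. Detection used antibodies against each partner (one per run). Binding z-scores rest on regression-normalized fluorescence, with random background probes as the reference.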

[2] = test system: RARg:RXRa (NR concentration 270 nM, RXRa partner concentration 90 nM)
Summary of the method: as §1

[3] = test system: RARg homodimer (NR concentration 270 nM)
Summary of the method: as §1

[4] = test system: RXRa DBDmut IVT, anti-RXR (DBD mutation: RXRa K156A/R161A, NR concentration 90 nM)
Summary of the method: as §1

[5] = test system: RXRa homodimer (NR concentration 180 nM)
Summary of the method: as §1

[6] = test system: THRa:RXRa (NR concentration 90 nM, RXRa partner concentration 90 nM)
Summary of the method: as §1

[7] = test system: THRa homodimer (NR concentration 90 nM)
Summary of the method: as §1

[8] = test system: VDR homodimer (NR concentration 270 nM)
Summary of the method: as §1

Sequence | PBM binding z-score [1] | PBM binding z-score [2] | PBM binding z-score [3] | PBM binding z-score [4] | PBM binding z-score [5] | PBM binding z-score [6] | PBM binding z-score [7] | PBM binding z-score [8]
TCATATAGGTAATACAGGTCAAAGTCGGCATCTA | 3.29 | 2.91 | 2.37 | 2.04 | 3.63 | 2.71 | 1.24 | 2.13
GCTCGGAGGACAAGGTCAGAGCGTTGTCCGTAGA | 2.97 | 3.26 | 3.69 | 0.33 | 2.43 | 2.89 | 1.25 | 0.555
AGTCAAAGTTCAGGATGAGGTAACGTAAAGCACG | 3.38 | 4.78 | 4.82 | 2.73 | 3.26 | 4.21 | 1.73 | 2.09
TTACCAAGCTGAGCTGAGGTCGTTGATCCAACTC | 0.0127 | -0.204 | -0.865 | 0.00802 | 0.266 | 2.08 | 1.17 | 0.915
ATCTCTAGGTAACAAGTTCATTGAAAGAGAGGAC | 2.29 | 2.04 | 1.72 | 2.49 | 1.8 | 2.14 | 1.24 | 5.08
CGAACTAGGTCCAGGACAGTGAATCTCCGCACGC | -0.206 | -0.326 | -0.183 | 0.703 | -0.387 | 0.749 | 0.778 | 0.133
CCTACTGGGCCACGAAAGGTCATTGTTTCAGTGA | 4.64 | 4.55 | 4.31 | 0.971 | 5.09 | 3.94 | 0.739 | 2.75
AGAACGATGGCAATGAGTTGATAGCACGGGTGGC | -1.04 | -0.249 | 0.108 | -0.297 | 0.0313 | -0.986 | -0.999 | -0.0604
CGTCCAAGGTCAGCATGTCAGTGAAAGCGACGTG | 3.99 | 5.21 | 6 | 2.51 | 4.01 | 3.54 | 2.02 | 0.761
TCTAGCAGGCCAGAGGGTCACTCATGAGGTACGG | 2.62 | 2.59 | 2.22 | -0.0474 | 2.55 | 1.59 | -0.102 | 0.736
